Bioassay records (PubChem)
VACV Venus inh = vaccinia inhibition (Venus reporter) | Vaccinia virus Venus reporter expression, fluorescence | Potency, µM (doses to about 36.5 µM), without a hit: top-dose activity change, negative = inhibition, hits mostly inhibitors | 330,000 compounds, 0.46% hits | AID 720580; calls by dose curve; tested in A549 cells; note: potency is the fitted concentration of half-maximal effect; nearly all actives have a fitted effect of over 30% in size
MARV entry inh = Marburg virus entry inhibition; Marburg virus pseudotyped entry inhibition, cell reporter; Potency, µM (top dose mostly 37.8 µM), without a hit: top-dose activity change, negative = inhibition, hits mostly inhibitors; 300,000 compounds, 1.8% hits; calls by dose curve; tested in HEK293 cells; note: potency is the fitted concentration of half-maximal effect
Lassa entry inh = blocks Lassa virus binding to or entry into cells. Lassa virus pseudotype entry inhibition, cell reporter. Potency, µM (highest dose often 37.9 µM), without a hit: top-dose activity change, negative = inhibition, hits mostly inhibitors. 300,000 compounds, 1.2% hits. AID 540256; calls by dose curve; tested in HEK293 cells; note: potency is the fitted concentration of half-maximal effect; nearly all actives have a fitted effect of over 50% in size
FMDV antiviral = antivirals against foot and mouth disease virus; Potency, µM (doses to about 57.9 µM), for the others: top-dose activity change, negative = inhibition, hits mostly inhibitors; 410,000 compounds, 1.2% hits; FMDV antiviral cell-based qHTS; calls by dose curve; tested in HEK293T cells; note: read-out not given here; potency is the fitted concentration of half-maximal effect; nearly all actives have a fitted effect of over 45% in size
HCMV inh = inhibitors of human cytomegalovirus; HFF cells, HCMV-luciferase reporter, 72 h; hits give low values; activity change, negative = inhibition, % at 57.5 µM; 410,000 compounds, 4.5% hits; AID 1259415; in the data active = activity change below about -60%; inconclusive = no clear call, values can overlap the other calls; inactive = above about -39%
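Two-dose cell screen: HFF monolayers treated with compounds and infected with luciferase-expressing HCMV at 1 PFU/cell, 72 h at 37C, then lysed for luciferase measurement.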
VACV mCherry inh = inhibitors of vaccinia virus infection (mCherry reporter signal); 310,000 compounds, 0.63% hits; Potency, µM (series often up to 36.5 µM), for inactives: at the highest dose activity change, negative = inhibition, most hits filed as inhibitors; Vaccinia virus mCherry reporter infection, fluorescence; calls by dose curve; tested in A549 cells; note: potency is the fitted concentration of half-maximal effect; nearly all actives have a fitted effect of over 35% in size
* hit, by the source's call; i = inactive; ? = inconclusive; · = no result given; [ ] = dose if it differs, or a comment. Sampled rows, rich in hits. Any-hit rate of the full collection: about 6.5%. % is set by controls: 0 for no effect and ±100 for the full control effect.

SMILES | VACV Venus inh | MARV entry inh | Lassa entry inh | FMDV antiviral | HCMV inh | VACV mCherry inh
COc1ccc(-c2nc(C)c(CCNC(=O)c3ccco3)s2)cc1 | -11% | · | 1%[46.1 µM] | 37% | 58 | -2%
CCOC(=O)C1CCN(c2cc(C)nc3c(-c4ccccc4OC)c(C)nn23)CC1 | -10% | · | -5%[46.1 µM] | ? | -12 | 0%
CCN1CCN(c2ccc(S(=O)(=O)N3CCCCC3)cc2NC(=O)/C=C/c2ccc(OC(F)F)cc2)CC1 | ? | ? | 6.3µM* | -17% | -29 | ?
CCOc1ccc(S(=O)(=O)n2nc(C)c(S(=O)(=O)N3CCCCC3)c2C)cc1 | 0% | · | -6%[46.1 µM] | 17% | -3 | 3%
O=[N+]([O-])c1ccc(S(=O)(=O)N2CCn3cccc3C2c2ccccc2F)cc1 (stereo not given) | ? | · | -7%[46.1 µM] | ? | -2 | 11µM*
CCn1nc(-c2ccccc2)c2nc3ccccc3nc21 | -17% | 5% | -18% | ? | -60* | ·
OC(c1ccccc1)(c1ccccc1)C1CCN(CCCOc2cccc(C(F)(F)F)c2)CC1 | · | · | · | · | -66* | ·
C=CCn1c(N2CCN(c3ccc(OC)cc3)CC2)nc2c1c(=O)n(C)c(=O)n2C | -2% | ? | ? | 28µM* | -21 | -4%
COc1ccc(-c2csc(-c3cccnc3)n2)cc1C | · | -14% | 5% | 27% | -103* | ·
CCCCC(=O)NC(c1ccc([N+](=O)[O-])cc1)c1c(O)ccc2ccccc12 (stereo not given) | ? | ? | ? | 20µM* | -99* | ?
COc1ccc(-c2nc(SC)n(C)c(=O)c2C#N)cc1OC | -11% | -11%[46.1 µM] | 3% | -2% | -61* | ·
Cc1snc(SCc2ccc(Cl)cc2)c1C#N | · | · | · | 20% | -100* | ·
COc1cccc(Nc2ncnc3ccc(Br)cc23)c1 | ? | · | · | 0% | ? | -23%
CCC(=O)Nc1nonc1-c1nc2ccccc2n1Cc1ccccc1 | -27% | -12% | -9% | -14% | 7 | i
O=C(NC1CC1)[C@@H]1C[C@@H](Sc2nc3ccccc3[nH]2)CN1CC1CCCCC1 | -15% | · | · | -10% | · | -24%
O=C(NCCCN1CCCC1)c1cc(Sc2ccc(F)cc2)nc2ccccc12 | -11% | ? | · | -13% | -39 | -15%
Cc1nn(C(C)C(=O)Nc2ccccc2Cl)c(=O)c2nn(-c3ccccc3)c(C)c12 (stereo not given) | -16% | ? | ? | 24% | -62* | -4%
OC1(c2cccnc2)CCN(Cc2ccc3c(c2)CN(Cc2cccc(F)c2F)CCO3)CC1 | -2% | · | · | -13% | · | -16%
COc1ccc2c3n([n+]([O-])c2c1)C(C)CN=C3c1ccc(C)cc1 (stereo not given) | · | · | · | · | 20 | ·
Cc1ccc(-n2nnnc2CNC(=O)c2ccc(F)cc2)cc1C | -3% | · | -5%[46.1 µM] | 2% | 4 | -11%
COc1ccc(OCC(=O)Nc2c(C(=O)N(CCN(C)C)Cc3ccco3)oc3ccccc23)cc1 | · | · | · | -10% | ? | ·
COc1ccc(NC(=O)CSc2nc(N)c(C(=O)Nc3ccc(N(C)C)cc3)s2)cc1 | ? | ? | -19% | 8% | · | ·
CCN(CC)c1ccc(/C=N/NC(=O)c2cccc(S(=O)(=O)Nc3ccccc3OC)c2)c(O)c1 | ? | 5.6µM* | 0.32µM* | -1% | -103* | 2.5µM*
Cn1cc(Br)c(C(=O)NNC(=O)c2ccc(Br)cc2)n1 | -12% | 22% | 3% | 22% | 48 | -9%
CN(Cc1ccc(Cl)cc1)C(=O)CCl | · | · | · | 25µM* | -64* | ·
COc1ccc(C(=O)C[n+]2ccc(N(C)C)cc2)cc1 | -16% | 2%[46.1 µM] | ? | -26% | -68* | i
CC(=O)c1cccc(NC(=O)c2cc3c(s2)-c2c(C)cccc2OC3)c1 | 20µM* | 7%[46.1 µM] | · | ? | ? | 11µM*
Cc1ccc(CNC(=O)CNS(=O)(=O)c2cccs2)cc1 | 5% | · | -7%[46.1 µM] | -21% | 23 | -6%
